Measurements published in PubChem BioAssay.
Values without a mark were called inactive. Calls of active or inactive are those of the source.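 How the source made its calls: active means differentiation response of at least 50%, scaled between solvent and reference control, from cells with both markers; inactive means the rest.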

Test: promoters of myeloid differentiation in arrested cells, primary screen, cell-based, GFP/MAC1 double positive, flow cytometry, validation set (AID 588685);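 further: compound exposure lasts four days before antibody staining and flow analysis; 0% = DMSO wells and 100% = 5 µM fulvestrant positive control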
Settings: ER-HoxA9 marrow cells, active compounds read high, normalized: vehicle 0, fulvestrant 100

Compound	differentiation response
Fc1ccc(-n2cc(CNCCc3ccccn3)c(-c3ccccc3Cl)n2)cc1	-7.94%
CO[C@@]1(NC(=O)Cc2cccs2)C(=O)N2C(C(=O)O)=C(COC(N)=O)CS[C@@H]21	-7.37%
N#CCC(N)=C(C#N)C#N	-5.73%
O=C(OCCN1CCOCC1)c1cccs1	0.24%
CC(=O)c1cc2c(cc1NC(=O)c1ccco1)OCCO2	-11.9%
CC(C)NS(=O)(=O)c1ccc(OCC(=O)Nc2cccc(F)c2)cc1	-10.4%
COc1ccc2[nH]c(CN3CCN(CC(C)C)C(CCO)C3)c(C)c2c1 (centres undefined)	-4%
Cc1ccsc1C1NC(=O)c2ccccc2N1 (centres undefined)	-15.2%
Fc1ccc(NC(=S)Nc2ccccc2Cl)cc1	-1.64%
CCN1C(=O)C(CC(=O)Nc2ccc(F)cc2)N(Cc2ccco2)C1=S (centres undefined)	18.7%
Cc1ccc2c(c1C)NC(C(=O)O)C1CC=CC21 (centres undefined)	-4%
c1cc(-c2ccncc2)ccn1	79.2% (active)
NS(=O)(=O)c1ccc(CCNC(=O)C2CCCN2C(=O)OCc2ccccc2)cc1 (centres undefined)	3.28%
CC(C)CN1CCN(Cc2cccn2-c2ccccn2)CC1CCO (centres undefined)	1.64%
CC(C)COCC(CN(Cc1ccccc1)c1ccccc1)N1CCCC1 (centres undefined)	-0.82%
CS(=O)(=O)NCc1ccc(C(=O)NCc2ccccc2)cc1	-3.02%
COc1cc(NC(=S)NN2CCN(C)CC2)cc(OC)c1OC	5.13%
CC(=O)[C@@H]1[C@@H](C(=O)c2ccc(C)cc2)[C@]2(C(=O)Nc3ccccc32)[C@H]2C=Cc3cc(F)ccc3N12	8.8%
COC(=O)c1ccc(NC(=O)c2ccccc2SC)cc1	5.13%
O=C(Nc1nc2ccccc2s1)c1ccc(F)cc1	-4%

Compound	differentiation response
CC(=O)N1c2ccccc2C(C)=CC1(C)C	-1.05%
CCC(=O)Oc1ccc(C(=O)Nc2ccc([N+](=O)[O-])cc2)cc1	-6.55%
C[C@]12CC[C@@H]3c4ccc(O)cc4CC[C@H]3[C@@H]1CC[C@@H]2O	9.54%
C=CCNc1nc2c(c(=O)n(C)c(=O)n2C)n1CC(=C)C	-1.88%
COc1ccc(CN2CCCCC2C(=O)Nc2ccc(OC)c(OCC(C)C)c2)cc1OC (centres undefined)	2.2%
Cn1cc(C2N3CC4(C)CN2CC(C)(C3)C4=O)c2ccccc21 (centres undefined)	-7.57%
Cc1ccc2nc(NC3=NC(CC(=O)O)C(=O)N3)nc(C)c2c1 (centres undefined)	9.04%
Cc1ccc(C2CC(=O)C(C=NCCN3CCN(CC(=O)Nc4cc(C)cc(C)c4)CC3)=C(O)C2)cc1 (centres undefined)	-16.3%
NC(N)=NC(=O)Cc1c(Cl)cccc1Cl	-2.69%
O=C(CCSc1ccccc1)N1CCCC1	-0.36%
O=C(Nc1ccc(F)c([N+](=O)[O-])c1)c1ccc2c(c1)OCCO2	5.13%
Nc1ccc2cn[nH]c2c1	-16.3%
CCN(CC)CC#CCOC(=O)C(O)(c1ccccc1)C1CCCCC1 (centres undefined)	-1.64%
CC(C)CN1CCN(Cc2ccc(C#CC(C)(C)O)cc2)CC1CCO (centres undefined)	-2.46%
Cc1ccccc1NC(=O)NCCc1c[nH]c2ccccc12	-1.88%
C#CCN1C(=O)C(O)(c2c(C)[nH]c3ccccc23)c2ccccc21 (centres undefined)	0%
Cc1ccc(S(=O)(=O)N2CCC(C(=O)N[C@@H](C)C(=O)NC3CCS(=O)(=O)C3)CC2)cc1 (some centres undefined)	-13.3%
CCNC(=O)c1c(N)sc2c1CCCCC2	7.2%
COc1ccccc1C(=O)Oc1ccc2c(c1)O/C(=C\c1ccncc1)C2=O	10.8%
